The test system of one assay is CRL-7250. Put plainly: Cytotoxic Profiling of Annotated Libraries Using Quantitative High-Throughput Screening (AID 1296008). For max response: % is set by controls: 0 for no effect and ±100 for the full control effect. Note: nearly all actives have a fitted effect of over 60% in size. Note: potency is the fitted concentration of half-maximal effect. To be noted: Five cell lines viability, CellTiter-Glo ATP luminescence, 48-72 h; max response: active compounds read low. In short, it runs like this: (§1)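 Cells exposed to compounds for 48 or 72 hr at 37 degrees Celsius. Viability read as ATP-coupled luminescence with CellTiter-Glo after 10 min at room temperature.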

The subject of assay [1] is HaCat. The description is as above. To be noted: Five cell lines viability, CellTiter-Glo ATP luminescence, 48-72 h; max response: active compounds read low. In short, it runs like this: as §1
A further assay relates to KB-3-1. The description is as above. Conditions: Five cell lines viability, CellTiter-Glo ATP luminescence, 48-72 h; max response: active compounds read low. In short, it runs like this: as §1
Background: ATP-based viability assays read luminescence as a measure of living cells.

The test system of assay [2] is NIH3T3. The assay is described as above. Conditions: Five cell lines viability, CellTiter-Glo ATP luminescence, 48-72 h; max response: active compounds read low. In short, it runs like this: as §1
Another assay deals with MCC-13. Put plainly: qHTS assay to identify novel small-molecules to repurpose for Merkel cell carcinoma treatment (AID 1296009). Note: nearly all actives have a fitted effect of over 60% in size. Conditions: MCC and control cell lines, CellTiter-Glo viability, 72 h; series mostly up to 46 µM. In short, it runs like this:
(§2)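 Cells were treated for 72 hr at 37 degree celsius with compounds in 8- or 11-point dose response. Viability was read by CellTiter-Glo luminescence, normalized to no-cell (cytotoxicity) and DMSO controls.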

A further assay deals with MCC-26. The assay is described as above. To be noted: MCC and control cell lines, CellTiter-Glo viability, 72 h; series mostly up to 46 µM. In short, it runs like this: as §2
The next assay has as its system MKL-1. The assay is described as above. To be noted: MCC and control cell lines, CellTiter-Glo viability, 72 h; series mostly up to 46 µM. In short, it runs like this:
as §2

A further assay relates to MKL-2. Described as above. To be noted: MCC and control cell lines, CellTiter-Glo viability, 72 h; series mostly up to 46 µM. In short, it runs like this: as §2
A further assay concerns UISO. Described as above. Conditions: MCC and control cell lines, CellTiter-Glo viability, 72 h; series mostly up to 46 µM. In short, it runs like this:
as §2

In a further assay the test system is WaGa. The description is as above. To be noted: MCC and control cell lines, CellTiter-Glo viability, 72 h; series mostly up to 46 µM. In short, it runs like this: as §2
Another assay deals with C33A. Put plainly: Primary qHTS to identify gynecologic anti-cancer compounds using libraries of approved drugs and bioactive compounds (AID 1345084). Note: % is set by controls: 0 for no effect and ±100 for the full control effect; nearly all actives have a fitted effect of over 55% in size. To be noted: Gynecologic cancer cell panel viability, ATPlite luminescence, 48 h; series mostly up to 57.5 µM. In short, it runs like this: (§3)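 In this quantitative HTS, cell killing is estimated from loss of ATP-dependent luciferase light. Cells see five compound concentrations over a 48 h exposure.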
Background: Quantitative high-throughput screening tests each substance at several concentrations.

For the next assay, the system named is CAOV3. The description is as above. Conditions: Gynecologic cancer cell panel viability, ATPlite luminescence, 48 h; series mostly up to 57.5 µM. In short, it runs like this:
as §3

The test system of assay [3] is HACAT. Briefly: qHTS assay to identify novel small-molecules to repurpose for Merkel cell carcinoma treatment (AID 1296009). Note: nearly all actives have a fitted effect of over 60% in size. To be noted: MCC and control cell lines, CellTiter-Glo viability, 72 h; at 44.8 µM (top of the series) unless noted. In short, it runs like this: as §2
Another assay concerns TAB109. Briefly: qHTS profiling for inhibitors of Plasmodium falciparum proliferation (AID 504749). Note: nearly all actives have a fitted effect of over 60% in size. Note: potency is the fitted concentration of half-maximal effect. Conditions: P. falciparum in erythrocytes, SYBR Green DNA, 72 h; series mostly up to 28.7 µM. In short, it runs like this: (§4)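 P. falciparum-infected erythrocytes (0.3% parasitemia, 2.5% hematocrit) incubated with compound 72 h at 37 C, 5% CO2. Parasite DNA detected by SYBR Green after lysis, overnight at room temperature; normalised to 0.29 uM artemisinin and DMSO.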

The subject of the next assay is TAB113. Described as above. To be noted: P. falciparum in erythrocytes, SYBR Green DNA, 72 h; series mostly up to 28.7 µM. In short, it runs like this: as §4
The test system of a further assay is TAB165. The description is as above. To be noted: P. falciparum in erythrocytes, SYBR Green DNA, 72 h; series mostly up to 28.7 µM. In short, it runs like this: as §4
The next assay relates to W2. The description is as above. Conditions: P. falciparum in erythrocytes, SYBR Green DNA, 72 h; series mostly up to 28.7 µM. In short, it runs like this: as §4
Assay [4] relates to NIH3T3. Put plainly: qHTS assay to identify novel small-molecules to repurpose for Merkel cell carcinoma treatment (AID 1296009). Note: nearly all actives have a fitted effect of over 60% in size. Conditions: MCC and control cell lines, CellTiter-Glo viability, 72 h; at 44.8 µM (top of the series). In short, it runs like this:
as §2

Results filed as inconclusive are left out. Unmarked numbers belong to inactive results. Activity calls are given as the source filed them. Calls come from the whole dose curve; as a rule, active = well fitted curve in the direction sought with a large enough effect; inconclusive = small, poorly fitted or top-dose-only effect, or another doubt; inactive = no such curve, though single readings can be large; an effect the other way counts as inactive or inconclusive.

For the compound `CC(=O)O[C@]1(C(C)=O)CC[C@H]2[C@@H]3C=C(C)C4=CC(=O)CC[C@]4(C)[C@H]3CC[C@@]21C`, the max response in the assay with CRL-7250 was -4.16%; in the assay on HaCat [1], -4.96%; with KB-3-1 it was 11.8%; with NIH3T3 [2] it was 0.169%. For the same compound, the Potency entry with MCC-13, in the assay with MCC-26, in the assay on MKL-1, in the assay with MKL-2, with UISO and with WaGa was “inactive” throughout. The Potency entry in the assay on C33A and in the assay with CAOV3 was “inactive” in each case.
For `O=C(Nc1ccccc1)OCC(CN1CCCCC1)OC(=O)Nc1ccccc1` (configuration not stated), the max response in the assay with CRL-7250 is -24%; in the assay with KB-3-1, -1.56%; in the assay on NIH3T3 [2] it was -10.2%. Moreover, the result with HaCat [1] and in the assay on HACAT [3] was inactive. Moreover, the Potency result in the assay on MCC-13, in the assay on MCC-26, in the assay with MKL-1, in the assay on MKL-2, with WaGa and in the assay on C33A was “inactive” each time.
With `CC(C)CCCC(C)N` (configuration not stated), the Potency entry in the assay with TAB109, in the assay with TAB113, with TAB165, with W2, with MCC-13 and with MCC-26 was “inactive” in each case. In addition, the Potency entry in the assay on MKL-1, in the assay with MKL-2, in the assay with UISO, with WaGa, with C33A and in the assay on CAOV3 was “inactive” throughout. Besides, the Potency in the assay with CRL-7250 is 33.5 µM (active). Also, the max response is -0.769% in the assay on HaCat [1] and 22% with KB-3-1. Moreover, the result with NIH3T3 [2] and with NIH3T3 [4] was inactive.
As to `OC(C#CCN1CCCC1)(c1ccccc1)c1ccccc1`, the Potency in the assay on TAB165 was 11.2 µM (active); in the assay with W2, 2.13 µM (active). Further, the outcome in the assay on CRL-7250, with HaCat [1] and in the assay with HACAT [3] was inactive. The values for the max response in the assay on KB-3-1 and in the assay on NIH3T3 [2] were 0.398% and -3.64%, respectively. The Potency entry with MCC-13, in the assay on MCC-26, in the assay on MKL-1, in the assay on MKL-2, in the assay on UISO and in the assay on WaGa was “inactive” throughout. For the same compound, the Potency entry with C33A and with CAOV3 was “inactive” throughout.
As for `C[N+]1(C)CCC(=C(c2ccccc2)c2ccccc2)CC1`, the Potency result in the assay on TAB109, in the assay on TAB113, in the assay with W2, in the assay with MCC-13, in the assay on MCC-26 and in the assay on MKL-1 was “inactive” throughout. The Potency entry in the assay with MKL-2, in the assay with C33A and in the assay with CAOV3 was “inactive” throughout. Further, the max response is -1% in the assay with CRL-7250, 3.66% with KB-3-1 and -1.38% in the assay on NIH3T3 [2]. Besides, the result in the assay on HaCat [1] and in the assay with HACAT [3] was inactive.
For `CCCCOC(=O)CC(CC(=O)OCCCC)(OC(C)=O)C(=O)OCCCC`, the max response is -18.3% with CRL-7250, 0.604% with KB-3-1 and -2.35% in the assay with NIH3T3 [2]. The outcome in the assay with HaCat [1] and in the assay with HACAT [3] was inactive. Also, the Potency entry in the assay on MCC-13, in the assay on MCC-26, in the assay with MKL-1, with MKL-2, in the assay with UISO and with WaGa was “inactive” throughout. Further, the Potency result with C33A and in the assay with CAOV3 was “inactive” throughout.
As to `O=C(NC1CCN(CCc2c[nH]c3ccccc23)CC1)c1ccccc1`, the Potency result in the assay with TAB113, with TAB165, in the assay on MCC-13, in the assay with MCC-26, in the assay with MKL-1 and in the assay on MKL-2 was “inactive” each time. The Potency result in the assay on UISO, in the assay with WaGa, in the assay with C33A and in the assay on CAOV3 was “inactive” each time. The max response with CRL-7250 is -5.92%; in the assay with KB-3-1 it was -0.418%; in the assay with NIH3T3 [2], -2.1%. Further, the call in the assay with HaCat [1] and in the assay on HACAT [3] was inactive.

Source of the values: PubChem BioAssay (NCATS).
